Reference: PubChem BioAssay AID651730 (NMMLSC, 2012)
Activity calls are given as the source filed them. The rule behind the calls is not given here.

Experiment: V-ATPase regulators in yeast, S. cerevisiae, pHLuorin, powder sets 2-3, dose response (AID 651730)
Settings: S. cerevisiae vacuolar pH, pHluorin fluorescence; series mostly up to 100 µM

outcome, inactive:
O=C(c1cc(Cl)ccn1)N1CCN(c2nc3ccc(F)cc3s2)CC1, Nc1ncc(C(=O)Nc2ccccc2N2CCOCC2)o1, CC(C)(C)c1ccc(C(=O)N2CCN(c3nc4ccc(F)cc4s3)CC2)o1, O=C(c1cc(CO)ccn1)N1CCN(c2nc3ccc(F)cc3s2)CC1, NC(=O)c1ccc(C(=O)N2CCN(c3nc4ccc(F)cc4s3)CC2)o1, O=C(Nc1ccccc1N1CCOCC1)c1cccc(C(F)(F)F)c1, O=C(c1cc(C(F)(F)F)ccn1)N1CCN(c2nc3ccc(F)cc3s2)CC1, Nc1cncc(C(=O)N2CCN(c3nc4ccc(F)cc4s3)CC2)n1, CN(C)C(=O)c1cccc(C(=O)Nc2ccccc2N2CCOCC2)c1, NC(=O)c1cccc(C(=O)Nc2ccccc2N2CCOCC2)c1, CN(C)Cc1ccc(C(=O)Nc2ccccc2N2CCOCC2)o1, CN(C)S(=O)(=O)c1cccc(C(=O)N2CCN(c3nc4ccc(F)cc4s3)CC2)c1, CS(=O)(=O)c1cccc(C(=O)Nc2ccccc2N2CCOCC2)c1
